Bioassay records: PubChem, several laboratories
Only a selection was taken, and hits are over-represented in it overall.
PglD inh: blocks C. jejuni PglD acetyltransferase activity; purified PglD enzyme, DTNB colorimetric CoA detection; inhibition, % at 12.5 µM; actives 0.098% (n = 360,000); in the data active = inhibition above about 16%, passing the limit was not always enough
ARNT-TACC3 inh: ARNT/TACC3 interaction disruption | AlphaScreen His-ARNT PAS-B/GST-TACC3 binding, luminescence; TACC3 fragment carries E629A point mutation | actives 0.66% (n = 390,000) | inhibition, % at 9.99 µM;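 active = mean inhibition of replicates at least 50% and at least half of replicates each reaching 50%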;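 note: 0% = complete ARNT plus TACC3 wells and 100% = ARNT alone without TACC3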
ERp5 block: inhibitors of human ERp5 | actives 0.05% (n = 350,000) | ERp5 insulin aggregation, absorbance 650 nm, 90 min | Q15084 | inhibition, % at 9.99 µM;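 active = mean replicate inhibition above about 25%, with every replicate also reaching it, limit read from the data, passing the limit was not always enough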
Target sequence (Q15084 whole entry, looked up): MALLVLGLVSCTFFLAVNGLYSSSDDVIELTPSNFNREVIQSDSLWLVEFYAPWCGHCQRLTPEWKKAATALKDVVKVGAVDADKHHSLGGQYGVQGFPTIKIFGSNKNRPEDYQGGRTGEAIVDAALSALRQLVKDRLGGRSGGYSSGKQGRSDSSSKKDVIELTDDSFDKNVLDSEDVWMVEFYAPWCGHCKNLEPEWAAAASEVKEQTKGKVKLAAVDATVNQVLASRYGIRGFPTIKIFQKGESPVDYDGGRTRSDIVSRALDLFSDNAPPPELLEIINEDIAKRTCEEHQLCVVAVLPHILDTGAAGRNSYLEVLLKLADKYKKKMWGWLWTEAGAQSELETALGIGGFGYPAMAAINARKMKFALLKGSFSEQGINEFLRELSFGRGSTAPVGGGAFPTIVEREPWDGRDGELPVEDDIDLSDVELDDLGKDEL
PDI inh: blocks human protein disulfide isomerase activity. PDI insulin aggregation turbidity, A650, 90 min. inhibition, % at 10 µM. actives 0.052% (n = 350,000). AID 588391;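 active = mean inhibition across replicates of 30% or more, whatever share of single replicates reach that level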
ALR inh: human ALR oxidase inhibition via reduced H2O2; inhibition, % (no concentration beside the values); actives 3.8% (n = 290,000); purified ALR, DTT oxidation, H2O2 HRP-luminol luminescence; P55789; AID 485317;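 active = mean replicate inhibition above about 79%, with every replicate also reaching it, limit read from the data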
Target sequence (P55789 whole entry, looked up): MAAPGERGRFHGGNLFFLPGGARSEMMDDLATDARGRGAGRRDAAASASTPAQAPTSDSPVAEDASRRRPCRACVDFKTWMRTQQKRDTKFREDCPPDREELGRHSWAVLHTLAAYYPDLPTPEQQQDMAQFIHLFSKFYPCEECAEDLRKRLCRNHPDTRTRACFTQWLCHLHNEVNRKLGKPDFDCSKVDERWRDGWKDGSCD
NRP1-CendR mod: NRP-1/CendR interaction modulation. inhibition, % at 25 µM. FAM-RPARPAR peptide binding to NRP-1, fluorescence polarization. O14786. AID 602438. actives 0.85% (n = 360,000);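 active = inhibition or corrected inhibition above about 18%, plus a signal ratio from 0.5 to 1.5, limit read from the data, passing the limit was not always enough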
Numbers without * were called inactive; · = no result given.

SMILES	PglD inh	ARNT-TACC3 inh	ERp5 block	PDI inh	ALR inh	NRP1-CendR mod
CSc1nsc(SCC(=O)Nc2ccc(O)c(C(=O)O)c2)n1	2.7	·	1.5	-2.7	82.1*	-2.5
O=C(CSc1nccn1Cc1ccco1)Nc1ccc(F)cc1	-3.0	-22.3	0.3	-5.2	99.1*	15.1
Cc1ccc(S(=O)(=O)N2CCCCC2)cc1NC(=O)CNCc1ccco1	-1.9	-2.5	-3.3	-0.4	-7.6	-2.9
CCOc1cc(/C=C2\NC(=O)NC2=O)cc([N+](=O)[O-])c1O	-4.7	22.7	-5.3	0.1	88.3*	14.9
CC(=O)N(C)C[C@H]1Oc2ncc(C#Cc3cccnc3)cc2C(=O)N([C@@H](C)CO)C[C@@H]1C	-1.4	-3.2	0.6	·	·	·
O=C(O)/C=C/C(=O)Nc1ccc(C(=O)c2ccccc2)cc1	·	1.8	-6.5	-8.5	0.6	3.5
CCN(CC)c1ccc(/C=C(/C#N)C(=O)NCc2ccccc2)o1	·	·	0.4	-7.4	43.4	137.9
Cc1ccc(NC(=O)CSc2nncc3ccccc23)cc1	·	-4.7	7.4	-24.7	99.1*	-4.2
C[C@@H]1CN([C@@H](C)CO)C(=O)c2cc(C#CC3CCCCC3)cnc2O[C@@H]1CN(C)S(=O)(=O)c1ccccc1	4.7	5.7	28.6*	·	·	·
CCOc1ccc(C(=O)CCNC(Cc2cnc[nH]2)C(=O)O)cc1 (stereo unspecified)	-0.2	60.9*	1.2	-0.8	-0.4	-2.2
CCOC(=O)c1ccc(NC(=O)CN2C(=O)CN(C(C)=O)C2=S)cc1	-3.3	33.7	1.7	-7.3	99.4*	-14.5
COc1ccccc1NC(=O)Nc1ncccc1C	-1.9	-4.1	·	-5.0	98.0*	0.5
Cc1cccc(NCc2n[nH]c(=S)n2-c2ccccc2)c1	·	·	-15.1	1.6	41.9	-2.2
Cc1ccc(NCCC(=O)c2cccs2)cc1C	·	5.7	-6.0	-2.3	98.8*	9.3
O=C(C[C@@H]1C=C[C@H](NC(=O)C2CC2)[C@@H](CO)O1)NCc1ccncc1	1.4	-1.6	-7.6	·	·	·
S=C(NCCc1ccccn1)Nc1ccccc1Cl	14.1	6.6	6.4	-7.0	94.1*	-1.5
O=C(CCC(=O)N(CC(=O)NC1CCCCC1)Cc1ccccc1)Nc1ccccn1	·	3.6	2.9	10.9	-2.2	-0.8
COc1cc(/C=N/N=C2/C(=O)Nc3ccccc32)ccc1O	-10.5	8.5	·	1.4	98.7*	2.0
Cc1ccc(NNC(=O)c2ccno2)c(C)c1	-2.7	-3.0	-1.5	6.3	99.2*	-0.1
CN(C)c1ccc(NS(=O)(=O)c2ccc(-c3csnn3)cc2)cc1	-1.1	·	6.6	-6.4	98.8*	3.9
Cc1ccc2nc(/C(C#N)=C\c3cc(O)ccc3[N+](=O)[O-])[nH]c2c1	·	18.2	3.6	-6.1	97.9*	-21.7
C/C=C/c1cnc2c(c1)C(=O)N([C@@H](C)CO)C[C@H](C)[C@@H](CN(C)S(=O)(=O)c1ccc(OC)cc1)O2	2.2	1.0	2.5	·	·	·
COc1ccc2c3c(n(C)c2c1)[C@@H](CO)N(C(=O)NC(C)C)CC31CCN(CC2CC2)CC1	·	·	-4.0	·	·	·
C[C@@H](NC(=O)C[C@@H]1CC[C@H]2[C@@H](COC[C@@H](O)CN2C(=O)Nc2cccc(Cl)c2)O1)c1ccccc1	0.0	-16.6	·	·	·	·
O=C(NCc1ccccc1)c1sc(=S)n2c1[nH]c(=O)c1ccccc12	0.3	7.1	·	-2.0	98.4*	-9.9
SMILES	PglD inh	ARNT-TACC3 inh	ERp5 block	PDI inh	ALR inh	NRP1-CendR mod
Cc1ccc(CSc2ccc(S(=O)(=O)N3CCCC3)cn2)cc1	0.5	5.9	6.2	-0.1	-3.6	11.9
O=C1CCCCC1C(Nc1ccc(Cl)cc1)c1ccccc1 (stereo unspecified)	3.4	-7.5	·	0.7	98.4*	1.9
NNC(=O)CCc1nc2ccc(O)cc2[nH]1	-0.5	1.0	1.2	1.3	96.4*	2.9
Cc1noc(C)c1NC(=O)N(C)C[C@@H]1OCc2ccccc2-c2ccccc2C(=O)N([C@@H](C)CO)C[C@H]1C	-2.4	25.8	5.4	·	·	·
O=C(c1cnccn1)N1CC(=O)N2[C@H](CO)[C@H](c3ccc(C#CC4CCCC4)cc3)[C@@H]2C1	·	·	8.3	·	·	·
CCCC(=O)Nc1ccc2c(c1)C(=O)N(C)C[C@@H](OC)[C@@H](C)CN(Cc1ccccc1)[C@@H](C)CO2	1.2	-24.9	·	·	·	·
C[C@@H]1CCCCO[C@@H](CN(C)S(=O)(=O)c2cccs2)[C@H](C)CN([C@@H](C)CO)C(=O)c2cc(NC(=O)Nc3ccc(C(F)(F)F)cc3)ccc2O1	5.0	-4.3	3.3	·	·	·
CC1(C)CC(=O)C(C(c2ccco2)C2C(=O)CC(C)(C)CC2=O)C(=O)C1	0.2	-25.4	·	3.7	83.5*	4.0
COc1ccccc1-c1c(-c2ccc(O)cc2O)n[nH]c1C(F)(F)F	-1.7	6.3	-2.4	-2.4	96.6*	-7.8
COc1ccc(S(=O)(=O)N(C)C[C@H]2Oc3ncc(C#CC4(O)CCCC4)cc3C(=O)N([C@@H](C)CO)C[C@H]2C)cc1	4.7	-2.3	-5.6	·	·	·
CCN(CC(=O)Nc1ccc(N2CCOCC2)cc1)C(=O)COc1ccccc1OC	·	·	-2.1	-3.0	90.9*	-0.5
CC(=O)/C(=N/Nc1ccccc1C)N1CCOCC1	5.2	-7.6	·	6.9	0.1	-0.7
Cc1cccnc1NC(=S)Nc1ccc(F)cc1F	·	-0.8	-2.0	-1.2	-6.2	-4.6
O=C(Nc1ccc(F)cc1)N1CC(=O)N2[C@H](CO)[C@H](c3ccc(C4=CCCC4)cc3)[C@H]2C1	·	·	-3.3	·	·	·
COc1ccc(NC(=O)CCC(=O)N/N=C/c2ccc([N+](=O)[O-])s2)cc1	2.0	-1.4	·	-16.5	-22.7	6.0
Cc1csc2nc(CSc3ccc(Cl)cc3)cn12	-20.6	·	·	9.0	92.4*	-8.1
O=C(COC(=O)c1cc(-c2ccc(Cl)s2)nc2ccccc12)NCc1ccco1	·	·	·	8.5	91.8*	-25.2
Oc1c(Br)cc(Br)cc1CNc1ccc(F)cc1	·	6.4	8.9	6.2	97.6*	-1.7
Cc1noc(C)c1S(=O)(=O)NCCN1CCN(c2ccccc2)CC1	-0.5	·	·	-0.4	85.8*	2.5
CC=Cc1ccc2n(c1=O)C[C@@H]1[C@@H](CO)[C@H](C(=O)NCC3CC3)N(CCC(F)(F)F)[C@H]21 (mixture of isomers)	0.0	31.2	-1.0	·	·	·
CCCCC(=O)N(C)c1c(CC)nc2c(OCc3ccccc3C)cccn12	0.1	·	1.3	3.8	·	21.8*
CCc1cc2c(=O)n(Cc3ccco3)c(SCC(=O)NCC3CCCO3)nc2s1 (stereo unspecified)	5.9	3.5	-0.1	15.5	2.4	12.6
COc1ccccc1NC(=O)CCc1nc(-c2ccccc2F)no1	-2.5	-7.8	5.6	2.9	-50.3	-13.1
C/C(=N\NC(=O)c1nnn(-c2nonc2N)c1CN(C)c1ccccc1)c1ccccn1	1.7	48.5*	·	3.1	1.0	7.8
